In ChEMBL document CHEMBL2218924, “A broad activity screen in support of a chemogenomic map for kinase signalling research and drug discovery” (Biochem J, 2013):

molecular target: Calcium/calmodulin-dependent protein kinase type II subunit beta (Homo sapiens) (UniProt Q13554); conditions: at 10 µM
Sequence (Q13554 whole entry): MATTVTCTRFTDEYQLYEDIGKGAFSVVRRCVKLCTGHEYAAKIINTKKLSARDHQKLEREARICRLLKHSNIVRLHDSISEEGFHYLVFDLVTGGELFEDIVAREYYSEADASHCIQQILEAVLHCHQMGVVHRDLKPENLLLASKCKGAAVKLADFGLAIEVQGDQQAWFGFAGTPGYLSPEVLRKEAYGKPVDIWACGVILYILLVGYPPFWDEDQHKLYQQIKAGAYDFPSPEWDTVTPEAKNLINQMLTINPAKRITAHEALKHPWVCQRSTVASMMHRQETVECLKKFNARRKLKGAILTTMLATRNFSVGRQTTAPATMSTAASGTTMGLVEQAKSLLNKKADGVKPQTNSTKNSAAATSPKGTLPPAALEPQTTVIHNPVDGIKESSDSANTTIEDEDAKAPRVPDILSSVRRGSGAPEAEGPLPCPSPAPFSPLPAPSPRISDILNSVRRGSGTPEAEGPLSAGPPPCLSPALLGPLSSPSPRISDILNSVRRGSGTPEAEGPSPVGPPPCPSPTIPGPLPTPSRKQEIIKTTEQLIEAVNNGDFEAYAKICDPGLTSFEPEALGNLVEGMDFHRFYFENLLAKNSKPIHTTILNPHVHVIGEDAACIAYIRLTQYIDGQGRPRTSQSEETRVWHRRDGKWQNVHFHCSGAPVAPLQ

Compound | residual activity
NC(=O)Nc1sc(-c2ccc(F)cc2)cc1C(N)=O | 40%
COc1cc2nccc(Oc3ccc(NC(=O)Nc4cc(C)on4)c(Cl)c3)c2cc1OC | 69%
O=c1cc(N2CCOCC2)oc2c1ccc1ccccc12 | 72%
Nc1ncnc2[nH]nc(Nc3ccc(F)cc3)c12 | 20%
CC(C)(C)n1nc(Cc2cccc3ccccc23)c2c(N)ncnc21 | 68%
O=C(NC(NC(=S)Nc1ccc(F)c([N+](=O)[O-])c1)C(Cl)(Cl)Cl)C(c1ccccc1)c1ccccc1 (centres undefined) | 72%
COc1ccc(-c2cnc3c(-c4ccsc4)cnn3c2)cc1 | 89%
CCN(CC)CCNC(=O)c1c(C)[nH]c(/C=C2\C(=O)Nc3ccc(Cl)cc32)c1C | 1%
NCCNc1ncc(C(N)=O)c(Nc2cccc(C(F)(F)F)c2)n1 | 23%
CC(C)c1nn(-c2c(Cl)cccc2Cl)c2nc(Cc3ccc(OCCO)cc3)[nH]c(=O)c12 | 59%
CC(C)(C)c1nc2c3ccc(F)cc3c3c(=O)[nH]ccc3c2[nH]1 | 33%
O=C1NC(=O)C(c2cn(CCCO)c3ncccc23)=C1c1cnccn1 | 70%
O=C1NC(=O)c2c1c1c3ccccc3[nH]c1n1cncc21 | 14%
O=C(O)/C=C/c1cc(Br)c(Br)c(Br)c1Br | 39%
CCCCc1c(-c2ccc(OC)cc2)[nH]c2nccnc12 | 84%
O=C(CCCc1ccc(-c2ccccc2F)cc1)Nc1ccc(O)cc1 | 89%
Cn1sc(=O)n(Cc2ccccc2)c1=O | 83%
Nc1ncnc2c1cnn2-c1ccccc1 | 35%
O=C1Nc2ccc(Cl)cc2/C1=C/c1cc(Cl)c(O)c(Cl)c1 | 23%
c1ccc(-c2cnc(Nc3ccc(OCCN4CCCC4)cc3)s2)cc1 | 7%
Nc1ncnc2c1c(-c1ccc(Oc3ccccc3)cc1)cn2C1CCCC1 | 57%
O=C(c1ccccc1)c1ccc(N2CCOCC2)cc1O | 71%
O=C1Cc2c([nH]c3ccc(Br)cc23)-c2ccccc2N1 | 57%
Cn1c2ccccc2c2c3c(c4c5ccccc5n(CCC#N)c4c21)CNC3=O | 10%
CC(C)N(CCC(=O)c1ccc2ccccc2c1)Cc1ccccc1 | 84%
COc1ccc2c(c1)c(C1=C(c3c[nH]c4ccccc34)C(=O)NC1=O)cn2CCCN(C)C | 28%
O=C1NC(=O)C(c2cn(CCCn3ccnc3)c3ccccc23)=C1Nc1ccccc1 | 45%
Nc1n[nH]c2nc3ccccc3nc12 | 16%
O=c1cc(N2CCNCC2)oc2c(-c3ccccc3)cccc12 | 84%
COc1cc2ncnc(Nc3cccc(Cl)c3)c2cc1OC | 60%

molecular target: Calcium/calmodulin-dependent protein kinase type II subunit gamma (Homo sapiens) (UniProt Q13555); conditions: at 1 µM
Sequence (Q13555 whole entry): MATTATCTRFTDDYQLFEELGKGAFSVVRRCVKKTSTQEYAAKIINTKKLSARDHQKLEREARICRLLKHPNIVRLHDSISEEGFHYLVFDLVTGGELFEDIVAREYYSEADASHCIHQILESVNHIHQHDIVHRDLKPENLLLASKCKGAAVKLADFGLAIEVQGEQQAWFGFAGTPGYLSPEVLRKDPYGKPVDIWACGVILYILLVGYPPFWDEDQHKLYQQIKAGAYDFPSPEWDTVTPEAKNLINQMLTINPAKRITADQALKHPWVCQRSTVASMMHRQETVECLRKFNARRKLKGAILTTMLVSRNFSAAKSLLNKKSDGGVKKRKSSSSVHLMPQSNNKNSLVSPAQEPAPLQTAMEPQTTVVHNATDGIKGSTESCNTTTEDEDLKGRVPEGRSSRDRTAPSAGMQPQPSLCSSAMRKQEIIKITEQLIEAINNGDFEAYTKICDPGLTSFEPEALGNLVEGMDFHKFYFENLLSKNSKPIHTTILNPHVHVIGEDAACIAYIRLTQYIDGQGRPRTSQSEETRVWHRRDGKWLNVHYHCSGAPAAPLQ

Compound | residual activity
NC(=O)Nc1sc(-c2ccc(F)cc2)cc1C(N)=O | 82%
COc1cc2nccc(Oc3ccc(NC(=O)Nc4cc(C)on4)c(Cl)c3)c2cc1OC | 108%
O=c1cc(N2CCOCC2)oc2c1ccc1ccccc12 | 104%
CC(C)(C)n1nc(Cc2cccc3ccccc23)c2c(N)ncnc21 | 106%
O=C(NC(NC(=S)Nc1ccc(F)c([N+](=O)[O-])c1)C(Cl)(Cl)Cl)C(c1ccccc1)c1ccccc1 (centres undefined) | 99%
COc1ccc(-c2cnc3c(-c4ccsc4)cnn3c2)cc1 | 71%
CCN(CC)CCNC(=O)c1c(C)[nH]c(/C=C2\C(=O)Nc3ccc(Cl)cc32)c1C | 3%
NCCNc1ncc(C(N)=O)c(Nc2cccc(C(F)(F)F)c2)n1 | 55%
CC(C)c1nn(-c2c(Cl)cccc2Cl)c2nc(Cc3ccc(OCCO)cc3)[nH]c(=O)c12 | 95%
CC(C)(C)c1nc2c3ccc(F)cc3c3c(=O)[nH]ccc3c2[nH]1 | 21%
O=C1NC(=O)C(c2cn(CCCO)c3ncccc23)=C1c1cnccn1 | 88%
O=C1NC(=O)c2c1c1c3ccccc3[nH]c1n1cncc21 | 15%
O=C(O)/C=C/c1cc(Br)c(Br)c(Br)c1Br | 98%
CCCCc1c(-c2ccc(OC)cc2)[nH]c2nccnc12 | 64%
O=C(CCCc1ccc(-c2ccccc2F)cc1)Nc1ccc(O)cc1 | 106%
Nc1ncnc2c1cnn2-c1ccccc1 | 91%
O=C1Nc2ccc(Cl)cc2/C1=C/c1cc(Cl)c(O)c(Cl)c1 | 62%
c1ccc(-c2cnc(Nc3ccc(OCCN4CCCC4)cc3)s2)cc1 | 19%
Cn1c2ccccc2c2c3c(c4c5ccccc5n(CCC#N)c4c21)CNC3=O | 2%
COc1ccc2c(c1)c(C1=C(c3c[nH]c4ccccc34)C(=O)NC1=O)cn2CCCN(C)C | 62%
Nc1n[nH]c2nc3ccccc3nc12 | 86%
O=c1cc(N2CCNCC2)oc2c(-c3ccccc3)cccc12 | 104%
COc1cc2ncnc(Nc3cccc(Cl)c3)c2cc1OC | 45%

molecular target: Calcium/calmodulin-dependent protein kinase type II subunit gamma (Homo sapiens) (UniProt Q13555); conditions: at 10 µM

Compound | residual activity
NC(=O)Nc1sc(-c2ccc(F)cc2)cc1C(N)=O | 32%
COc1cc2nccc(Oc3ccc(NC(=O)Nc4cc(C)on4)c(Cl)c3)c2cc1OC | 70%
O=c1cc(N2CCOCC2)oc2c1ccc1ccccc12 | 81%
Nc1ncnc2[nH]nc(Nc3ccc(F)cc3)c12 | 30%
CC(C)(C)n1nc(Cc2cccc3ccccc23)c2c(N)ncnc21 | 78%
O=C(NC(NC(=S)Nc1ccc(F)c([N+](=O)[O-])c1)C(Cl)(Cl)Cl)C(c1ccccc1)c1ccccc1 (centres undefined) | 89%
COc1ccc(-c2cnc3c(-c4ccsc4)cnn3c2)cc1 | 79%
CCN(CC)CCNC(=O)c1c(C)[nH]c(/C=C2\C(=O)Nc3ccc(Cl)cc32)c1C | 0%
NCCNc1ncc(C(N)=O)c(Nc2cccc(C(F)(F)F)c2)n1 | 3%
CC(C)c1nn(-c2c(Cl)cccc2Cl)c2nc(Cc3ccc(OCCO)cc3)[nH]c(=O)c12 | 60%
CC(C)(C)c1nc2c3ccc(F)cc3c3c(=O)[nH]ccc3c2[nH]1 | 3%
O=C1NC(=O)C(c2cn(CCCO)c3ncccc23)=C1c1cnccn1 | 74%
O=C1NC(=O)c2c1c1c3ccccc3[nH]c1n1cncc21 | 7%
O=C(O)/C=C/c1cc(Br)c(Br)c(Br)c1Br | 31%
CCCCc1c(-c2ccc(OC)cc2)[nH]c2nccnc12 | 26%
O=C(CCCc1ccc(-c2ccccc2F)cc1)Nc1ccc(O)cc1 | 75%
Nc1ncnc2c1cnn2-c1ccccc1 | 51%
O=C1Nc2ccc(Cl)cc2/C1=C/c1cc(Cl)c(O)c(Cl)c1 | 10%
c1ccc(-c2cnc(Nc3ccc(OCCN4CCCC4)cc3)s2)cc1 | -1%
Nc1ncnc2c1c(-c1ccc(Oc3ccccc3)cc1)cn2C1CCCC1 | 72%
O=C(c1ccccc1)c1ccc(N2CCOCC2)cc1O | 78%
Cn1c2ccccc2c2c3c(c4c5ccccc5n(CCC#N)c4c21)CNC3=O | -5%
COc1ccc2c(c1)c(C1=C(c3c[nH]c4ccccc34)C(=O)NC1=O)cn2CCCN(C)C | 10%
Nc1n[nH]c2nc3ccccc3nc12 | 28%
O=c1cc(N2CCNCC2)oc2c(-c3ccccc3)cccc12 | 88%
COc1cc2ncnc(Nc3cccc(Cl)c3)c2cc1OC | 5%
